# According to PubChem BioAssay (EPA / NIEHS):
# Results filed as inconclusive are left out. Activity calls are given as the source filed them. The calls were made as follows, unless noted: active = hit-call score of the fitted dose curve at least 0.9, where 1 is the maximum; inactive = score below 0.9.
# Columns and labels:
# [1] = ATG_PBREM_CIS: Attagene CIS-FACTORIAL HepG2 Assay for human Phenobarbital-responsive Enhancer Module (PBREM) (AID 2282955); conditions: HepG2 PBREM cis-reporter, Attagene multiplexed transcription; actives raise or lower the signal
# In short: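 Readout: reporter mRNA, fluorescent RT-PCR fragments separated by capillary electrophoresis. System: HepG2 transiently transfected with cis-regulated reporter units. Exposure: 24 h. Analysis: bidirectional, DMSO baseline.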
# [2] = target: Paired box protein Pax-6 (Homo sapiens) (UniProt P26367); assay: ATG_Pax6_CIS: Attagene CIS-FACTORIAL HepG2 Assay for human Paired Box 6 (PAX6) (AID 2282956); conditions: HepG2 CIS-FACTORIAL PAX6 reporter transcription, RNA readout; actives raise or lower the signal
# In short: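 Readout: reporter transcript fluorescence after RT-PCR and capillary electrophoresis. Cells: HepG2, transiently transfected with cis-regulated MRTUs. Exposure 24 h. Gain or loss of signal fitted bidirectionally relative to DMSO.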
# [3] = ATG_PXRE_CIS: Attagene CIS-FACTORIAL HepG2 Assay for human Pregnane X Receptor Element (PXRE) (AID 2282957); conditions: HepG2 Attagene CIS-FACTORIAL PXRE reporter, mRNA; actives raise or lower the signal
# In short: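 Read-out: fluorescence of reporter-specific RT-PCR products resolved by capillary electrophoresis, fitted bidirectionally relative to DMSO. Human HepG2 liver cells carried transfected cis-promoter reporter units and were exposed to chemicals for 24 h.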
# [4] = ATG_PPRE_CIS: Attagene CIS-FACTORIAL HepG2 Assay for human Peroxisome Proliferator-activated Response Element (PPRE) (AID 2282958); conditions: HepG2 PPRE cis-element reporter, Attagene transcription factor profiling; actives raise or lower the signal
# In short: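 After human HepG2 hepatoma cells were transiently transfected with cis-promoter reporter constructs, they were exposed to test chemicals for 24 hours. Reporter RNA was then reverse-transcribed, PCR-amplified, FAM-labeled, HpaI-digested and quantified by capillary electrophoresis.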
# [5] = ATG_RORE_CIS: Attagene CIS-FACTORIAL HepG2 Assay for human RAR-related Orphan Receptor Element (RORE) (AID 2282959); conditions: HepG2 Attagene cis-factorial RORE reporter, mRNA; actives raise or lower the signal
# In short: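 Measured here: transcript induction of a cis-regulated reporter in HepG2 cells transiently transfected via FuGene 6. After 24 h, RNA was processed by RT-PCR and fluorescent capillary electrophoresis; DMSO defined baseline activity.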
# [6] = ATG_Sox_CIS: Attagene CIS-FACTORIAL HepG2 Assay for human SRY-box transcription factor (SOX) (AID 2282960); conditions: HepG2 Attagene cis-factorial SOX reporter, mRNA; actives raise or lower the signal
# In short: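 Using transiently transfected HepG2 cells, reporter transcription driven by cis elements was assessed 24 h after dosing. Signal was fluorescence of capillary-separated RT-PCR products, with DMSO defining baseline activity.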
# [7] = target: Transcription factor Sp1 (Homo sapiens) (UniProt P08047); assay: ATG_Sp1_CIS: Attagene CIS-FACTORIAL HepG2 Assay for human Specificity Protein 1 (Sp1) (AID 2282961); conditions: HepG2 Sp1 cis-reporter transcription, actives raise or lower the signal
# In short: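 After transient transfection of HepG2 cells with cis-promoter reporter units and 24 h chemical treatment, reporter transcripts were quantified by RT-PCR and capillary electrophoresis fluorescence. Gain- and loss-of-signal fitted against DMSO.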
# [8] = ATG_SREBP_CIS: Attagene CIS-FACTORIAL HepG2 Assay for human Sterol Regulatory Element Binding (SREBP) (AID 2282962); conditions: HepG2 Attagene cis-factorial SREBP reporter, mRNA; actives raise or lower the signal
# In short: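 Readout: fluorescent reporter-transcript peaks resolved by capillary electrophoresis after RT-PCR. Cells were human HepG2 carrying transfected cis-promoter reporter constructs, dosed for 24 h. Gain or loss of signal was fitted against DMSO controls.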
# [9] = target: Signal transducer and activator of transcription 3 (Homo sapiens) (UniProt P40763); assay: ATG_STAT3_CIS: Attagene CIS-FACTORIAL HepG2 Assay for human Signal Transducer and Activator of Transcription 3 (STAT3) (AID 2282963); conditions: HepG2, Attagene cis-factorial STAT3 reporter transcription; actives raise or lower the signal
# In short: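 Fluorescence intensity of 6-FAM-labelled reporter fragments, separated by capillary electrophoresis after RT-PCR, gave the signal. Cells were HepG2 transfected with cis-element reporter units and treated 24 h; fitting was bidirectional relative to DMSO.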
# [10] = ATG_TA_CIS: Attagene CIS-FACTORIAL HepG2 Assay for human TA Basal Promoter (AID 2282964); conditions: HepG2 Attagene CIS-factorial TA basal promoter reporter; actives raise or lower the signal
# In short: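 Steps: transfect HepG2 with MRTUs; dose 24 h; isolate RNA, DNase-treat, reverse-transcribe; PCR and FAM-label reporter cDNA; digest with HpaI 2h at 37 C; run capillary electrophoresis. Activity fitted both directions against DMSO.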
# [11] = ATG_TCF_b_cat_CIS: Attagene CIS-FACTORIAL HepG2 Assay for human T-Cell-Factor with beta-catenin (TCF/b-cat) (AID 2282965); conditions: HepG2 TCF/beta-catenin cis-reporter transcription, actives raise or lower the signal
# In short: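 HepG2, transient MRTU transfection, cis-element-driven reporters (endogenous TFs). 24 h compound exposure. Readout: reporter mRNA by RT-PCR + 6-FAM primer extension, HpaI digest, capillary electrophoresis. Gain/loss fit vs DMSO baseline.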
# [12] = ATG_TAL_CIS: Attagene CIS-FACTORIAL HepG2 Assay for human TAL Basal Promoter (AID 2282966); conditions: HepG2 Attagene cis-factorial TAL promoter reporter; actives raise or lower the signal;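 also: background control endpoint measuring basal TAL promoter reporter mRNA not a specific factor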
# In short: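 HepG2, transient MRTU transfection, 24 h compound exposure; RNA → oligo(dT) RT → PCR → 6-FAM primer extension → HpaI digest → CE fluorescence. Bidirectional curve fit vs DMSO. Background-control readout.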
# [13] = ATG_TGFb_CIS: Attagene CIS-FACTORIAL HepG2 Assay for human Transforming Growth Factor (TGF) (AID 2282967); conditions: HepG2 Attagene CIS TGFb reporter, mRNA transcription; actives raise or lower the signal
# In short: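 Cells were dosed for 24 hours, after which total RNA was reverse-transcribed and reporter sequences amplified, labeled and sized by capillary electrophoresis. Activity was fitted in both directions against DMSO.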
# [14] = target: Nuclear receptor subfamily 1 group I member 3 (Homo sapiens) (UniProt Q14994); assay: ATG_CAR_TRANS: Attagene TRANS-FACTORIAL HepG2 Assay for human Constitutive Androstane Receptor (CAR) (AID 2282969; active = hit-call score of the fitted dose curve at least 0.9, where 1 is the maximum;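 also: activators raise reporter mRNA above DMSO so AC50 marks induction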); conditions: HepG2 Attagene TRANS-FACTORIAL CAR reporter
# In short: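 Transiently transfected HepG2, multiplex TRANS reporters (CAR-Gal4 chimera driving GAL4-UAS reporter). 24 h dosing. Readout: reporter transcript by RT-PCR + capillary electrophoresis, fluorescence intensity; positive direction vs DMSO.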
# [15] = target: Estrogen receptor (Homo sapiens) (UniProt P03372); assay: ATG_ERa_TRANS: Attagene TRANS-FACTORIAL HepG2 Assay for human Estrogen Receptor alpha (ERa) (AID 2282970; active = hit-call score of the fitted dose curve at least 0.9, where 1 is the maximum); conditions: HepG2 Attagene TRANS ERa GAL4 reporter, mRNA
# In short: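 Reporter mRNA induction after 24 hours, detected by fluorescent RT-PCR and capillary electrophoresis, gives the read-out. Cells are HepG2 transiently transfected with GAL4-UAS reporter transcription units responding to chimeric NR-Gal4. Activity is taken as gain of signal over DMSO baseline.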
# [16] = target: Steroid hormone receptor ERR1 (Homo sapiens) (UniProt P11474); assay: ATG_ERRa_TRANS: Attagene TRANS-FACTORIAL HepG2 Assay for human Estrogen-Related Receptor alpha (ERRa) (AID 2282971; active = hit-call score of the fitted dose curve at least 0.9, where 1 is the maximum); conditions: HepG2 Attagene TRANS reporter, ERRa transactivation
# In short: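 Transfected HepG2, 24 h dosing, ERRa-Gal4 chimera driving GAL4-UAS reporter. Readout: reporter mRNA via RT-PCR plus capillary electrophoresis (fluorescence). Positive direction vs DMSO control.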
# [17] = ATG_M_19_TRANS: Attagene TRANS-FACTORIAL HepG2 Assay for M19 Transcription Factor (Internal Marker) (AID 2282974; active = hit-call score of the fitted dose curve at least 0.9, where 1 is the maximum); conditions: HepG2 Attagene TRANS-FACTORIAL M19 internal marker reporter
# In short: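 Gain-of-signal in reporter mRNA, relative to DMSO, was scored from capillary electrophoresis fluorescence. HepG2 cells carried transiently transfected multiple reporter transcription units and were incubated with test chemicals for 24 h.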
# [18] = ATG_GAL4_TRANS: Attagene TRANS-FACTORIAL HepG2 Assay for GAL4 (Internal Marker) (AID 2282976; active = hit-call score of the fitted dose curve at least 0.9, where 1 is the maximum); conditions: HepG2 Attagene TRANS GAL4 internal marker reporter
# In short: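 RT-PCR/capillary electrophoresis readout of reporter mRNA. HepG2, transient MRTU transfection (GAL4-UAS reporters), 24 h compound exposure. Background-control endpoint, positive direction vs DMSO baseline.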
# [19] = ATG_VDRE_CIS: Attagene CIS-FACTORIAL HepG2 Assay for human Vitamin D Receptor Element (VDRE) (AID 2282968); conditions: HepG2 VDRE cis-reporter transcription, actives raise or lower the signal
# In short: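 Compounds were applied for 24 h to HepG2 cells transfected with promoter-regulated reporter units. Total RNA was reverse-transcribed, and reporter amplicons were fluorescently labelled and sized by capillary electrophoresis.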
# [20] = target: X-box-binding protein 1 (Homo sapiens) (UniProt P17861); assay: ATG_Xbp1_CIS: Attagene CIS-FACTORIAL HepG2 Assay for human X-box Binding Protein 1 (XBP1) (AID 2282972); conditions: HepG2 XBP1 cis-element reporter, Attagene multiplex; actives raise or lower the signal
# In short: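 Read-out: fluorescent reporter mRNA fragments resolved by capillary electrophoresis after RT-PCR. Human HepG2 liver cells carried transfected cis-promoter reporter units and were exposed to chemicals for 24 hours. Gain or loss of signal fitted relative to DMSO baseline.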
# Signal transducer and activator of transcription 3 (Homo sapiens), sequence (P40763 whole entry, looked up, the tested form may be a part): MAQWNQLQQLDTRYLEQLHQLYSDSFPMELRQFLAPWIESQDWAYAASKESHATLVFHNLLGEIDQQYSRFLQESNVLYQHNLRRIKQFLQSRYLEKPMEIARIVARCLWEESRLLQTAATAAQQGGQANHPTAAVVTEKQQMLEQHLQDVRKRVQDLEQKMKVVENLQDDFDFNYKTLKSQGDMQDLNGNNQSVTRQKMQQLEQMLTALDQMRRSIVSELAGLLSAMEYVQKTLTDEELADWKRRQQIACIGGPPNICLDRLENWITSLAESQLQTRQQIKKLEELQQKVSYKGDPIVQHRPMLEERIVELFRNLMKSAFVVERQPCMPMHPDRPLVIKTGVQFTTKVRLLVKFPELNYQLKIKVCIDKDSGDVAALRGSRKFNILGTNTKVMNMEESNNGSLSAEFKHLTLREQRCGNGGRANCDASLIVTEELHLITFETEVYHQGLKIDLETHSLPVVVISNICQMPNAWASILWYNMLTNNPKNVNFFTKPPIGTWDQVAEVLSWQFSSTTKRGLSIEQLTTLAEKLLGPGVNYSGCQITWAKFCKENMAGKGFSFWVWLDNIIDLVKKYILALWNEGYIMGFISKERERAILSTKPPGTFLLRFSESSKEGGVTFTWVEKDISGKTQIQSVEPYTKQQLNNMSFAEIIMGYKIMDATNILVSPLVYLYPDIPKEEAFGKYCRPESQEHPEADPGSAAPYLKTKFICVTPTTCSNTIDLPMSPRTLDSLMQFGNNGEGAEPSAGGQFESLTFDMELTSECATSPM
# Paired box protein Pax-6 (Homo sapiens), sequence (P26367 whole entry, looked up): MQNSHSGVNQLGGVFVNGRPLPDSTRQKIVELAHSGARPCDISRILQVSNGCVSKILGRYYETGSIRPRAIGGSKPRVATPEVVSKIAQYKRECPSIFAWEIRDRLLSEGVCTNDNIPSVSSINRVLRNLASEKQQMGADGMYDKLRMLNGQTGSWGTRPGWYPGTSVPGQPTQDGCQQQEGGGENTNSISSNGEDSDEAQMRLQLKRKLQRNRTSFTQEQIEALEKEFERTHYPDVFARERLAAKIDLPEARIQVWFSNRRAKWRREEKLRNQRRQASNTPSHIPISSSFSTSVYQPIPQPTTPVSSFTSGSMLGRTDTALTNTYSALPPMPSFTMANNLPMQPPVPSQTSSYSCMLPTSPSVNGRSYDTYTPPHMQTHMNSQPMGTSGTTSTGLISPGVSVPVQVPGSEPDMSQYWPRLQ
# Steroid hormone receptor ERR1 (Homo sapiens), sequence (P11474 whole entry, looked up, the tested form may be a part): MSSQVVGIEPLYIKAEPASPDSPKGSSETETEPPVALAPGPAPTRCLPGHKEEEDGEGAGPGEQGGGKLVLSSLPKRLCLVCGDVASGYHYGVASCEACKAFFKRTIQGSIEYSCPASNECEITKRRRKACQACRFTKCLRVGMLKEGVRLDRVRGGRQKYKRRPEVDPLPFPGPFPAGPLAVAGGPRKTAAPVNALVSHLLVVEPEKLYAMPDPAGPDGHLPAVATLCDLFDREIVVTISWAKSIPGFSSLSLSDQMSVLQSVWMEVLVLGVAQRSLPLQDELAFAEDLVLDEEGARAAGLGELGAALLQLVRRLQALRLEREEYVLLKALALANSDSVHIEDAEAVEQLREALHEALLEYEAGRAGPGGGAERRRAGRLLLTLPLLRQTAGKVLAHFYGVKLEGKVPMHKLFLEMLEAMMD
# Transcription factor Sp1 (Homo sapiens), sequence (P08047 whole entry, looked up): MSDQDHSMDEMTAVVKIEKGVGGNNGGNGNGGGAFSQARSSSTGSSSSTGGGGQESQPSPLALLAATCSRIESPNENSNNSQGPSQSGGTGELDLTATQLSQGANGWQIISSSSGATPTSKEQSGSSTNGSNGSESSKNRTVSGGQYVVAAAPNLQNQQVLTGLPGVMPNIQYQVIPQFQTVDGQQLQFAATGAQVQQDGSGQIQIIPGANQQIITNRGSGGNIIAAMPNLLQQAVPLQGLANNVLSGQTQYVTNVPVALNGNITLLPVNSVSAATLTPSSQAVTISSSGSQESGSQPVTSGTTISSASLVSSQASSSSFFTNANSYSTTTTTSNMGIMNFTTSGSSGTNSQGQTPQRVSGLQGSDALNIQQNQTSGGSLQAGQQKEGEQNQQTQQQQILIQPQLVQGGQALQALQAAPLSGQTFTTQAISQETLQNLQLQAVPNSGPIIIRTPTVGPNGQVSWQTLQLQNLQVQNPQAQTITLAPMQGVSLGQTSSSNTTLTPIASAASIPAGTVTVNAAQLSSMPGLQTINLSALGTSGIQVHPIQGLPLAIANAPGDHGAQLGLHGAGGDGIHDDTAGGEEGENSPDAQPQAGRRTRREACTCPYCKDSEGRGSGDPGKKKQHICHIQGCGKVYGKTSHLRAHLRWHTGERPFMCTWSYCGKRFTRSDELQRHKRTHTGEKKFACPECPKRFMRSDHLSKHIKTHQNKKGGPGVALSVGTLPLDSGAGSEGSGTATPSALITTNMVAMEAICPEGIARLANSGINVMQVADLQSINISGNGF
# X-box-binding protein 1 (Homo sapiens), sequence (P17861 whole entry, looked up, the tested form may be a part): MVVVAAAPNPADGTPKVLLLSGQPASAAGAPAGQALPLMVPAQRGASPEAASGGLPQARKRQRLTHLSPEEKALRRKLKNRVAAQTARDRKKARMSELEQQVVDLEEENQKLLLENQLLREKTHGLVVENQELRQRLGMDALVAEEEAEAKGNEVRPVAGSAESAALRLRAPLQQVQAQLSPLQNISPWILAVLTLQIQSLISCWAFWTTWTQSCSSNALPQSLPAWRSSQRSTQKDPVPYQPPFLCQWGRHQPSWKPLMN
# Estrogen receptor (Homo sapiens), sequence (P03372 whole entry, looked up, the tested form may be a part): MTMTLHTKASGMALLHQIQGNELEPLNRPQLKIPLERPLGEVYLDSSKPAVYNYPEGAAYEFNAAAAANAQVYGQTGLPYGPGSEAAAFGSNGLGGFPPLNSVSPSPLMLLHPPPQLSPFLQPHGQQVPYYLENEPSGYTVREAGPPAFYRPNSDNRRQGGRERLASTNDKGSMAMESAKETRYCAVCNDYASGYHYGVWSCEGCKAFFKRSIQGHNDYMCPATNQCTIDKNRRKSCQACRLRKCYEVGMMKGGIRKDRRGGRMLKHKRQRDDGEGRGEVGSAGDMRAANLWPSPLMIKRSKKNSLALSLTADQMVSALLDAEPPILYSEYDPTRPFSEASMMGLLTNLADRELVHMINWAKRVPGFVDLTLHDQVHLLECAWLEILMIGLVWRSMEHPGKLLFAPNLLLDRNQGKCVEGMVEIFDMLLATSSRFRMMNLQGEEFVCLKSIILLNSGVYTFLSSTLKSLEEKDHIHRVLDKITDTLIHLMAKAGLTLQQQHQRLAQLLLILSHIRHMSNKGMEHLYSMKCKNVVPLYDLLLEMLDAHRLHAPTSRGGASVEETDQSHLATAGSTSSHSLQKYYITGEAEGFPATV
# Nuclear receptor subfamily 1 group I member 3 (Homo sapiens), sequence (Q14994 whole entry, looked up, the tested form may be a part): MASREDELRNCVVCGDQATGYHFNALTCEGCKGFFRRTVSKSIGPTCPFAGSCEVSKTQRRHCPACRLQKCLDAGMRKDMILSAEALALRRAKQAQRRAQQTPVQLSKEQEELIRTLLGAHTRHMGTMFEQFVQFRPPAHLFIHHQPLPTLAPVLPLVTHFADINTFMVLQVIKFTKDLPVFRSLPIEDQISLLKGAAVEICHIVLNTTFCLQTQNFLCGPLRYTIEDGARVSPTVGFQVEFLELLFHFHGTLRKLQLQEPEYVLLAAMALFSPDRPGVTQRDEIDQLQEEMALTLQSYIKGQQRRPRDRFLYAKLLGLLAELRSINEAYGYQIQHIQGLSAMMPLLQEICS
smiles,measurement,setting,value
CC(=O)CC(C)(C)C1CCCCC1,outcome,[1],inactive
same,outcome,[2],inactive
same,AC50,[3],30.7 µM (active)
same,outcome,[4],inactive
same,outcome,[5],inactive
same,outcome,[6],inactive
same,outcome,[7],inactive
same,outcome,[8],inactive
same,outcome,[9],inactive
same,outcome,[10],inactive
same,outcome,[11],inactive
same,outcome,[12],inactive
same,outcome,[13],inactive
same,outcome,[14],inactive
same,outcome,[15],inactive
same,outcome,[16],inactive
same,outcome,[17],inactive
same,outcome,[18],inactive
CC(=O)OCC=C(C)CCC=C(C)CCC=C(C)C,AC50,[1],175 µM (active)
same,AC50,[2],63.8 µM (active)
same,AC50,[3],9.61 µM (active)
same,outcome,[4],inactive
same,AC50,[5],164 µM (active)
same,AC50,[6],162 µM (active)
same,outcome,[7],inactive
same,outcome,[8],inactive
same,outcome,[9],inactive
same,AC50,[10],100 µM (active)
same,AC50,[12],100 µM (active)
same,outcome,[19],inactive
same,outcome,[14],inactive
same,AC50,[15],9.02 µM (active)
same,outcome,[16],inactive
same,AC50,[20],151 µM (active)
OCCN1CCOCC1,outcome,[1],inactive
same,outcome,[2],inactive
same,outcome,[3],inactive
same,outcome,[4],inactive
same,outcome,[5],inactive
same,outcome,[6],inactive
same,outcome,[7],inactive
same,outcome,[8],inactive
same,outcome,[9],inactive
same,outcome,[11],inactive
same,outcome,[12],inactive
same,outcome,[13],inactive
same,outcome,[14],inactive
same,AC50,[15],67.5 µM (active)
same,outcome,[20],inactive
same,outcome,[18],inactive
CC(=O)N(C)C,outcome,[1],inactive
same,outcome,[2],inactive
same,outcome,[3],inactive
same,outcome,[4],inactive
same,outcome,[5],inactive
same,outcome,[6],inactive
same,outcome,[7],inactive
same,outcome,[8],inactive
same,outcome,[9],inactive
same,outcome,[10],inactive
same,outcome,[11],inactive
same,outcome,[12],inactive
same,outcome,[16],inactive
same,outcome,[20],inactive
same,outcome,[17],inactive
same,outcome,[18],inactive
